# Screens: PubChem BioAssay, several laboratories
# VHR inh abs: inhibitors of human VHR1 phosphatase (DUSP3); inhibition, % at 13.3 µM; recombinant VHR phosphatase, pNPP absorbance; P51452; 0.52% of 290,000 active; in the data active = inhibition above about 50%
# Target sequence (P51452 whole entry, looked up): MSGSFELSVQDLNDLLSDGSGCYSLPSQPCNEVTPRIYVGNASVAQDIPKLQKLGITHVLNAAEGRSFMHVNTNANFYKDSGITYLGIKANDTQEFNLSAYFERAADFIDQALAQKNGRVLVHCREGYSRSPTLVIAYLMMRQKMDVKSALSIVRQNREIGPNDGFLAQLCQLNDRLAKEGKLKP
# PfHsp40 yeast: rescue of PfHsp40-mediated yeast toxicity; S. cerevisiae expressing PfHsp40, growth rescue, ATP luminescence; 0.68% of 340,000 active; growth rescue, % at 12.5 µM; in the data active = growth rescue above about 28%, passing the limit was not always enough;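 also: yeast W303a lacking pdr1 and pdr3 grown in galactose medium; growth measured after three days at 30 °C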
# Mtb hypoxia rep: inhibitors of hypoxia-regulated fluorescent reporter in Mycobacterium tuberculosis. M. tuberculosis hypoxia-regulated fluorescent reporter, fluorescence. fluorescence inhibition, % (concentration not given with the values). 0.1% of 300,000 active. AID 1159583; in the data active = fluorescence inhibition mostly above about 23%, no sharp cut-off; inactive = mostly below about 17%
# ugtP null kill: growth inhibition of S. aureus ugtP deletion strain. S. aureus RN4220 ugtP deletion, OD600 growth, 16 h. 0.54% of 330,000 active. AID 1259309. growth inhibition, % (no concentration beside the values); in the data active = growth inhibition above about 68%
# RN4220 kill: kills Staphylococcus aureus RN4220; S. aureus RN4220 growth, OD600, 16 h; inhibition, % (no concentration beside the values); 0.33% of 330,000 active; AID 1259311; in the data active = inhibition above about 85%
# SSB-PriA inh: K. pneumoniae PriA-SSBct interaction inhibition; AlphaScreen SSBct-PriA binding, biotinylated peptide; inhibition, % at 33 µM; 0.6% of 430,000 active; in the data active = inhibition mostly above about 37%, no sharp cut-off; inactive = mostly below about 20%
# Numbers stand for hits; – = inactive; ? = inconclusive; · = not tested or not shown; ! = a repeat was not active. Compounds with a hit are over-represented: about 1.8% of the library has one in this group of screens.
SMILES,VHR inh abs,PfHsp40 yeast,Mtb hypoxia rep,ugtP null kill,RN4220 kill,SSB-PriA inh
CCOC(=O)CN1C(=O)N[C@@H](c2cccc(F)c2)C(C(=O)OC)=C1C,·,40,·,·,·,–
O=c1oc2cc(Cl)ccc2n1CSc1nc2ccccc2s1,–,–,·,–,85,–
N#Cc1c(N)n[nH]c1CCCN,51.4,–,–,–,–,–
CNC[C@@H](CC1CCCCC1)NC[C@H](CC(C)C)NCCc1cccc(C(F)(F)F)c1,–,–,·,·,·,–
COc1ccc(CCS(=O)(=O)NCCCN2CCO[C@H](c3ccccc3)C2)cc1,·,·,·,·,·,–
CCCN1CCCc2cc(CCNC(=O)C(=O)Nc3cc(F)ccc3F)ccc21,·,·,·,·,·,–
CN(C)S(=O)(=O)c1cccc(N=C2NN=C(c3ccccc3)CS2)c1,–,·,·,·,·,–
Cc1nnc(-c2ccc(NC(=O)COc3ccc(Cl)cc3Cl)cc2)o1,·,·,·,·,·,–
O=C(/C=C/c1ccccc1Cl)Nc1ccc([N+](=O)[O-])cc1Br,·,·,·,·,·,–
C=CCNC(=S)N1CCC(Cc2ccccc2)CC1,–,91,–,–,–,–
Fc1ccc(NC(=S)Nc2ccc3nccnc3c2)cc1,–,–,–,–,–,45
CCC(CO)[n+]1c(C)cc(/C=C2\Sc3ccccc3N2Cc2ccccc2)cc1C (stereo unspecified),–,–,·,100,100,·
N#C/C(=C\c1ccc([N+](=O)[O-])o1)c1nc2ccccc2[nH]1,52,·,·,100,100,–
COc1ccc(S(=O)(=O)Nc2c(C(=O)O)[nH]c3ccc(OC)cc23)c(OC)c1,–,–,–,–,–,106
CCCN1CCCc2cc(CCNS(=O)(=O)c3ccccc3F)ccc21,·,·,·,·,·,50
COc1ccc(C(=O)NC(=S)NNC(=O)c2cccc(C)c2)cc1,·,·,–,–,–,–
Cc1ccccc1Oc1ccc(-c2nc(N)nc(N)n2)cc1,–,119,–,–,–,–
CCOC(=O)N1CCN(c2c(-c3ccc(C)cc3)c(=O)c2=O)CC1,54,–,–,–,–,–
Cc1ccc(S(=O)(=O)NCc2ccc(C(=O)N3CCN(c4ccccc4)CC3)cc2)cc1,52.7,–,–,–,–,–
O=C(NCCC1=CCCCC1)c1c(O)nc2ccccn2c1=O,–,–,–,–,–,–
CC1(C)CC(=O)C2=C(C1)OC1=C(C(=O)CC(C)(C)C1)C2c1cc([N+](=O)[O-])cc([N+](=O)[O-])c1O,–,–,–,–,–,–
Cc1ccc(S(=O)(=O)NC[C@H]2CCCN2c2ccccc2)s1,·,·,·,·,·,34.0
CCc1ccccc1NCC(=O)Nc1ccc(Cl)c(C(F)(F)F)c1,–,?,–,89.5,–,–
CS(=O)(=O)c1ccc(N2CCN(c3ccccc3)CC2)c([N+](=O)[O-])c1,·,·,·,·,·,–
CCOc1ccc(CC(=O)C2C(=O)CC(C)(C)CC2=O)cc1OCC,–,–,–,–,–,–
SMILES,VHR inh abs,PfHsp40 yeast,Mtb hypoxia rep,ugtP null kill,RN4220 kill,SSB-PriA inh
O=C(Nc1ccccc1)c1ccccc1NS(=O)(=O)c1ccc(Cl)s1,–,–,–,92,87,–
O=C(O)CCn1c2ccccc2c2ccccc21,·,·,·,·,·,–
CS(=O)(=O)Nc1ccc(-c2cc(-c3ccccc3)c3cc(Cl)ccc3n2)cc1,·,·,·,·,·,–
O=S(=O)(NCc1nn(C2CCCC2)c2c1CCCC2)C1CC1,·,·,·,·,·,–
c1ccc(-c2nnc(-c3ccccn3)nc2NC2CCCCC2)cc1,–,46,·,–,97,101
CCOc1ccc(CSCCNC(=S)Nc2ccc(OC)cc2)cc1,–,–,–,–,–,–
Cc1ccc(-c2cc(C(=O)N3CCN(c4ccccc4O)CC3)c3ccccc3n2)o1,–,136.7,–,–,–,–
COc1ccc(OC)c(Nc2nc(CC(=O)NCc3ccccc3OC)cs2)c1,·,·,·,·,·,17
COc1ccccc1CNC(=O)C(=O)c1cn(CC(=O)N2CCCC2)c2ccccc12,52,–,–,–,–,–
Cc1ccnc2nc(C(=O)Nc3nc(-c4ccccn4)cs3)nn12,–,–,–,–,–,72
COc1ccc2nc(C)cc(NN=Cc3ccc(F)cc3)c2c1,·,·,78,–,–,–
Oc1c(C(c2ccc(Cl)cc2)N2CCCC2)cc(Cl)c2cccnc12 (stereo unspecified),–,53,–,100,100,–
O=C(NC(c1ccccc1)c1ccccc1)N1CCCC(c2nnc(-c3ccsc3)o2)C1 (stereo unspecified),·,·,·,·,·,–
CCCCCCCCCCCCCCSCc1ccc(O)c2ncccc12,·,·,·,·,·,–
CCCN1CCCc2cc(CCNS(=O)(=O)c3ccc(C)cc3C)ccc21,·,·,·,·,·,41
Cc1c(OCc2ccccc2)c(=O)ccn1Cc1ccc(Cl)cc1,–,–,–,–,–,–
Cc1ccc(NC(N)=Nc2nc(C(F)(F)F)cc(C(F)(F)F)n2)cc1,·,·,·,·,·,–
COc1cc(C(=O)O)c2c(c1C)OC(=O)c1c(C)cc(O)c(C=O)c1O2,·,86,·,–,–,–
COc1ccc(CC(=O)N2CCN(Cc3nc(-c4ccco4)cs3)CC2)cc1OC,·,·,·,·,·,–
N#CC(C#N)=C1C=CC=CN1/C(=C\c1ccco1)C(=O)c1ccc(-c2ccccc2)cc1,–,56,–,–,–,–
Cc1ccc(C(=O)NC(=S)NNC(=O)c2ccccc2)cc1,–,39.3,–,–,–,–
O=C(NC1CCCc2c1cnn2-c1ccc(F)cc1F)c1cnccn1 (stereo unspecified),–,–,–,–,–,–
Cc1nc2sc(C)c(C)n2c(=O)c1NC(=O)c1ccc(F)cc1,·,·,·,·,·,–
Cc1ccc(S(=O)(=O)N2C(c3ccc(Cl)c(Cl)c3)CC=C(C(=O)O)C2c2cccc(Cl)c2)cc1 (stereo unspecified),·,·,–,100,88,·
O=C(/C=C/c1ccccc1)N1CCN(CCN2C(=O)c3cccc4cccc(c34)C2=O)CC1,–,–,–,98,–,–
SMILES,VHR inh abs,PfHsp40 yeast,Mtb hypoxia rep,ugtP null kill,RN4220 kill,SSB-PriA inh
Cc1ccc(NC(=S)NC(=O)CC2CC(C)(C)OC2=O)cc1 (stereo unspecified),57.8,–,–,–,–,–
Cn1c(SCC(=O)NN=Cc2ccco2)nc2ccccc21,·,·,–,–,–,–
O=C(Cc1ccccc1)Nc1nc2sc3c(c2c(=O)s1)CCCC3,·,·,·,·,·,–
O=C(Oc1ccccc1)N1CCC(CNC(=O)C2(c3ccc(Cl)cc3)CCCC2)CC1,·,·,·,·,·,–
O=S(=O)(NC[C@H]1CCCN1c1ccccc1)c1cccc2ccccc12,·,·,·,·,·,32.0
CN(c1ccc(OCC(=O)Nc2cc(Cl)ccc2C(=O)O)cc1)S(=O)(=O)c1ccc(F)cc1,·,26,–,–,–,–
O=C(N/N=C/c1ccccn1)c1sc2ccccc2c1Cl,–,198.9,·,·,·,–
C(=NNc1nncc2ccccc12)c1ccccn1,·,·,–,–,–,51
CCOC(=O)c1ccc(NC(=O)CC2NCCNC2=O)cc1 (stereo unspecified),–,–,–,–,–,–
O=C(CN1CCCCC1)Nc1sc2c(c1C(=O)Nc1ccc(F)cc1)CCCC2,·,·,·,·,·,–
CCN(CC)CCN(C(=O)c1cc2ccccc2cc1OC)c1nc2ccc(OC)cc2s1,–,–,–,–,–,45
CCCCCCCCCCS(=O)(=O)NN=Cc1ccccc1OC,·,·,–,97,–,–
Cc1nnsc1C(=O)N1CCN(C[C@H](O)c2cccs2)CC1,·,·,·,·,·,–
CN(C)CCCN(C(=O)c1cc2cc([N+](=O)[O-])ccc2s1)c1nc2cc3c(cc2s1)OCCO3,·,–,·,·,·,46!
CC/C(=N\Nc1ccnc2cc(Cl)ccc12)c1ccc(O)cc1,–,–,·,·,·,·
CCOc1cc(CNCc2cc(OC)cc(OC)c2)ccc1OC,51.3,–,–,–,–,–
